Sfp inh: qHTS Assay for Inhibitors of Bacillus subtilis Sfp phosphopantetheinyl transferase (PPTase); 4'-phosphopantetheinyl transferase ffp (Bacillus subtilis), Q9F4F7; Biochemical Sfp PPTase activity, qHTS; Potency, µM, for inactives: largest response in the series, negative = inhibition, most hits filed as inhibitors; 310,000 compounds, 3.5% hits; AID 1490, 2009;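 further: the enzyme is Sfp with the accession as filed and its product quenches rhodamine fluorescence; 0% = enzyme reaction without inhibitor and -100% = no enzyme wells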
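After 15 min at room temperature with compound, 15 nM Sfp received 5 uM rhodamine-CoA plus 12.5 uM BHQ-2-ybbR (50 mM Hepes pH 7.6, 10 mM MgCl2). Rate came from the fluorescence difference over 30 min, ex 525/em 598 nm.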
G9a block: qHTS Assay for Inhibitors of Histone Lysine Methyltransferase G9a; AID 504332, 2011; Potency, µM (titrated, usually from 102 µM), for the others: top-dose activity, negative = inhibition, usual class: inhibitors; Histone-lysine N-methyltransferase EHMT2 (Homo sapiens), Q96KQ7; G9a H3K9 monomethylation, AlphaScreen, 2 h; 350,000 compounds, 8.8% hits; further: on the % scale 0 is the no-effect control and ±100 the full control effect; nearly all actives have a fitted effect of over 75% in size
Target sequence (Q96KQ7 913-1193 limits assumed): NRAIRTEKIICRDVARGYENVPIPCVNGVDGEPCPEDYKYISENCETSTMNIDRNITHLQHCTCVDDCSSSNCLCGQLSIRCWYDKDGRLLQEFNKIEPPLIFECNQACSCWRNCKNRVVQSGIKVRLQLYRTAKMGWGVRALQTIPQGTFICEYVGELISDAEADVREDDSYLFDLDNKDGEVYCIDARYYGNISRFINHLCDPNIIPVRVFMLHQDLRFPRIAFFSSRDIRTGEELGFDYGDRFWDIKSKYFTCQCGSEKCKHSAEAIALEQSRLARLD
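Methyltransferase reactions run at room temperature for 2 h (20 nM enzyme, 500 nM biotin-H3K9 peptide, 20 uM SAM) after a 15 min compound preincubation; product detected by AlphaScreen beads and anti-H3K9me1 antibody.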
BAZ2B block: qHTS Assay for Inhibitors of BAZ2B; Bromodomain adjacent to zinc finger domain protein 2B (Homo sapiens), Q9UIF8; AlphaScreen BAZ2B-H3K14Ac peptide displacement; Potency, µM (highest dose often 114 µM), without a hit: at the highest dose activity change, negative = inhibition, usual class: inhibitors; 360,000 compounds, 4.4% hits; AID 504333, 2011; further: on the % scale 0 is the no-effect control and ±100 the full control effect; nearly all actives have a fitted effect of over 60% in size
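AlphaScreen displacement of biotin-H3(5-23)K14Ac peptide (50 nM final) from BAZ2B (50 nM final) in PBS pH 7.4, 0.01% Tween-20; complex preformed 30 min RT, then compounds (top 110 uM) 30 min RT, beads 20 min dark.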
HP1b binding inh: HTS for Inhibitors of HP1-beta Chromodomain Interactions with Methylated Histone Tails; Chromobox protein homolog 1 (Homo sapiens), P83916; AlphaScreen HP1-beta / biotin-H3K9me3 peptide binding; Potency, µM (titrated, usually from 114 µM), inactives show top-dose activity change, negative = inhibition, actives largely listed as inhibitors; 390,000 compounds, 0.56% hits; AID 540317, 2011; further: nearly all actives have a fitted effect of over 70% in size
Target sequence (P83916 whole entry, looked up): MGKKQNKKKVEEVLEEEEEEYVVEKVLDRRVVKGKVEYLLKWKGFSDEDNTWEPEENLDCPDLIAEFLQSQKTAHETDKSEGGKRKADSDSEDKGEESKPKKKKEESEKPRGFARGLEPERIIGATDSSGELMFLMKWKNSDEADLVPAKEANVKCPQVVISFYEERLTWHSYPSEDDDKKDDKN
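HP1-beta protein (50 nM final) preincubated 30 min at room temperature with biotinylated H3(1-18)K9me3 peptide (50 nM) in PBS pH 7.4, 0.01% Tween-20, then compound added for 30 min. AlphaScreen streptavidin donor/nickel chelate acceptor beads (10 ug/mL final), 30 min dark, luminescence read.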
JMJD2A Tudor: qHTS Assay for Inhibitors of JMJD2A-Tudor Domain | 390,000 compounds, 4.4% hits | Potency, µM (titrated, usually from 114 µM), for inactives: at the highest dose activity change, negative = inhibition, most hits filed as inhibitors | AlphaScreen JMJD2A-Tudor / H3K4me3 peptide binding | Lysine-specific demethylase 4A (Homo sapiens), O75164; further: on the % scale 0 is the no-effect control and ±100 the full control effect; nearly all actives have a fitted effect of over 50% in size
PLK1 PBD block: qHTS for Inhibitors of PLK1-PDB (polo-like kinase 1 - polo-box domain): Primary Screen; Plk1 PBD binding of FITC phosphopeptide, fluorescence polarization; Potency, µM, for the others: max response, negative = inhibition, hits mostly inhibitors; 360,000 compounds, 2.8% hits; AID 720504, 2013; further: series mostly up to about 57 µM; on the % scale 0 is the no-effect control and ±100 the full control effect; nearly all actives have a fitted effect of over 65% in size
Numbers without * were called inactive; u = inconclusive; x = no result shown; [ ] = remark or other dose. Shown are actives, neighbours in structure and some others; about 12% of the full set was active somewhere. The call rests on the fitted dose curve; in most records, active means well fitted curve in the direction sought with a large enough effect; inconclusive means small, poorly fitted or top-dose-only effect, or another doubt; inactive means no such curve, though single readings can be large; an effect the other way counts as inactive or inconclusive. Potency means the concentration at half of the fitted maximal effect.

SMILES	Sfp inh	G9a block	BAZ2B block	HP1b binding inh	JMJD2A Tudor	PLK1 PBD block
O=C1C2C(C(=O)N1/N=C/c1cc(Br)cc([N+](=O)[O-])c1O)C1C=CC2C12CC2 (stereo not given)	16%	u	u	u	79µM*	-29%
COc1ccccc1N1CCN(Cc2cc3c(cc2[N+](=O)[O-])OCO3)CC1	8%	u	u	-13%	u	-15%
Cc1cc(-c2ccc(S(=O)(=O)Nc3ccc(Cl)cc3C)cc2)on1	x	u	-2%	62%	15%	x
O=C1CCN(Cc2ccccc2)CCN1[C@H](CO)c1ccccc1	4%	x	5%	49%	-16%	-23%
Cc1cccc(NC(=O)CSc2nc(-c3cccs3)cc(C(F)(F)F)c2C#N)c1	x	-6%[59 µM]	0%	23%	-5%	x
Cc1cc(=O)oc(C)c1C(=O)NCc1ccccn1	-29%	1.6µM*	16µM*	19%	2.5µM*	-5%
COc1ccc(CNc2ncnc3ccc(-c4ccc(N(C)C)cc4)cc23)c(OC)c1	u	-1%[0.501 µM]	x	x	x	x
CC(=O)/C(=N\Nc1ccccc1)Sc1nncn1C	20µM*	4µM*	u	18%	20µM*	-2%
CCOC(=O)c1sc(=S)[nH]c1C	x	x	x	u	14µM*	0%
COc1ccc(Cc2nnc(NS(=O)(=O)c3ccccc3)s2)cc1	-2%	-38%	0%	3%	-9%	u
COc1cccc(Cn2c(=O)c(-c3cccc(F)c3)nc3cncnc32)c1	u	2%[12.7 µM]	x	x	x	x
COc1ccc(NC(=O)c2cc3c(=O)n(C)c4cc(Cl)ccc4c3s2)cc1Cl	x	-15%[59 µM]	3%	22%	-11%	x
Cc1cc(C)n(CCc2nc(-c3cccs3)cs2)n1	u	u	5%	51%	3%	u
Cn1cc(Br)c(C(=O)NNC(=O)c2ccc(Cl)cc2)n1	15%	u	-20%	26%	-3%	5%
Cc1ccnc2c(N3C(=O)C4C5c6ccccc6C(c6ccccc65)C4C3=O)cccc12 (stereo not given)	-4%	x	-29%	11%	-30%	3%
CCN(CC)c1nc2c3c(nc4c(c3c1C#N)CC(=O)N4c1ccc(Cl)cc1)NC(C)=N2	u	35µM*	-4%	5%	-23%	-2%
COC(=O)c1[nH]c(C)c(/C(O)=C2\C(=O)C(=O)N(CCN3CCOCC3)C2c2ccco2)c1C (stereo not given)	-3%	50µM*	0%	17%	-30%	2%
CN(C)c1ccc(NC(=O)/C=C/c2c(Cl)cccc2Cl)cc1	17%	1.8µM*	u	u	-34%	3%
CCOC(=O)c1c(NC(=O)c2ccc(S(=O)(=O)N3CCOCC3)cc2)sc2c1CCN(C)C2	-21%	50µM*	u	16%	-20%	6%
CCc1ccc(Nc2ccc(S(=O)(=O)N3CCOCC3)cc2[N+](=O)[O-])cc1	16%	28µM*	11µM*	u	11µM*	-16%
Clc1ccc(OCCSc2ncccn2)c(Br)c1	-1%	463%	251%	130%	128%	-14%
CC(CCC(C)C(C)(C)C)[C@@H]1CC[C@H]2C3C[C@H](OS(O)(=S)=S)[C@H]4C[C@H](OS(O)(=S)=S)[C@@H](OS(O)(=S)=S)C[C@]4(C)[C@H]3CC[C@]12C (stereo not given in full) (tested in a mixture with another compound)	x	x	x	u	22µM*	4.7µM*
Cn1c(-c2ccc(C=O)s2)nc2c3ccccc3c3ccccc3c21	-5%	u	76%	50%	-3%	27µM*
Cc1cc(N2CCN(c3ccccc3)CC2)nc(-n2nc(C)cc2C)n1	8%	11%[2.33 µM]	u	16%	45µM*	-9%
COCCN1C(=S)N[C@@H](c2ccccc2)C(C(=O)OC)=C1C	11%	21%[12.7 µM]	u	x	x	x
SMILES	Sfp inh	G9a block	BAZ2B block	HP1b binding inh	JMJD2A Tudor	PLK1 PBD block
COc1cc(/C=N/N=C2/C(=O)Nc3ccccc32)cc(OC)c1O	-18%	2.8µM*	50µM*	-55%	u	-13%
COC(=O)c1c(NC(=O)COc2cc(C)c(Cl)c(C)c2)sc2c1CCCC2	x	7.1µM*	24%	u	-15%	x
COc1ccc(NC(=O)CN2C(=O)CSc3ccc(S(=O)(=O)N(C)C)cc32)cc1Cl	x	-34%[59 µM]	-4%	30%	-24%	x
CC(NC(=O)CCNS(=O)(=O)c1cccc2nonc12)c1ccccc1 (stereo not given)	14%	u	-30%	22%	4%	8%
COc1ccc2c(c1)c1c(c(=O)n(Cc3ccccc3)c(=O)n1CC(=O)Nc1ccccc1F)n2C	x	-32%[59 µM]	-14%	19%	-7%	x
Cc1ccc(S(=O)(=O)CC(=O)Nc2nc(-c3ccccc3)cs2)cc1	3%	26%[59 µM]	45%	-1%	-24%	-12%
CCc1cccc(NS(=O)(=O)c2cc(-c3cnc(C)o3)ccc2OC)c1	x	-30%[59 µM]	u	-26%	u	x
COc1ccccc1N1CC(C)(C)C(=O)N(C(=O)c2ccc(Cl)cc2)C1=S	20%	40µM*	-34%	-6%	u	-4%
Cc1ccc(-n2nnnc2-c2cnoc2-c2cccc(F)c2)cc1	12%	-1%[59 µM]	28%	22%	16µM*	21µM*
C/C(=N/NC(=O)CNC(=O)c1ccccc1F)c1ccc2c(c1)CCCC2	19%	-3%	0%	-7%	32µM*	8.4µM*
CCOC(=O)c1c(NC(=O)CC2SC(N)=NC2=O)sc2c1CCCC2 (stereo not given)	-4%	9%	-22%	1%	-16%	-10%
O/C(=C\c1nc2ccccc2nc1/C=C(\O)c1ccccc1)c1ccccc1	40µM*	u	4.5µM*	-16%	u	u
C#CCSC1=C(C#N)C(c2cccs2)C(C(=O)OCC)=C(C)N1 (stereo not given)	28µM*	1%[12.7 µM]	19%	38%	-9%	-23%
COC(=O)c1ccccc1NC(=O)CNc1cc(OC)c(OC)cc1C	-8%	20µM*	45µM*	-23%	u	-7%
COc1cc(C(=O)NCC(=O)N/N=C/c2ccc(OC(=O)c3ccco3)cc2)cc(OC)c1OC	17%	-2%	-28%	37%	-12%[57.1 µM]	-6%
Cc1ccc(C(C)C)c(OCCN)c1	-2%	u	5%	9%	-10%	-4%
CCN(CC)S(=O)(=O)c1ccc(C)c(NC(=S)N2CCN(Cc3ccc4c(c3)OCO4)CC2)c1	8%	u	u	-6%	u	u

High-throughput results deposited in PubChem by National Center for Advancing Translational Sciences (NCATS).
